From PubChem BioAssay (NCI)
The panel holds about 83,000 compounds, 20% with a hit somewhere; the sample as a whole holds those more often.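 Single-concentration screen, 48 h exposure, 96-well plates. Endpoint: percent growth. Below 10 = active.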 Active and inactive are the calls of the source.

Experiments:
Experiment in all cases: NCI-60 one-dose screen, 48 h (100 = growth as untreated, 0 = no growth, -100 = all killed)
Settings in all cases: 10 µM unless noted
[1] = test system: SR leukemia
[2] = test system: RPMI-8226 leukemia
[3] = test system: OVCAR-8 ovarian
[4] = test system: OVCAR-5 ovarian
[5] = test system: OVCAR-4 ovarian
[6] = test system: SK-OV-3 ovarian
[7] = test system: IGROV1 ovarian
[8] = test system: OVCAR-3 ovarian
[9] = test system: HS 578T breast
[10] = test system: NCI/ADR-RES ovarian
[11] = test system: T-47D breast
[12] = test system: BT-549 breast
[13] = test system: MDA-MB-435 melanoma
[14] = test system: SW-620 colon
[15] = test system: MCF7 breast
[16] = test system: HCT-116 colon
[17] = test system: HCC-2998 colon
[18] = test system: KM12 colon

Measured: growth

O=C(NCCN1CCOCC1)Nc1ccc(-c2cc3c(Nc4ccc(Oc5cccc(C(F)(F)F)c5)c(Cl)c4)ncnc3s2)cc1
active: [1] 4.83% | [2] -14.8% | [9] -3.09% | [11] -1.15% | [13] 1.05% | [14] -46.8% | [15] -2.16% | [16] -13% | [17] 5.37% | [18] -65%
inactive: [3] 41.1% | [4] 36.2% | [5] 39.2% | [6] 24.5% | [7] 28.3% | [8] 41.1% | [10] 77.2% | [12] 40%

COc1ccc(/C=C/c2nc(-c3n[nH]c(=O)n3-c3ccccc3)c3ccccc3n2)cc1
inactive: [1] 92.6% | [2] 89.6% | [3] 98.9% | [4] 96.1% | [5] 91.4% | [6] 94.8% | [7] 99.1% | [8] 101% | [9] 100% | [10] 100% | [11] 89.3% | [12] 111% | [13] 99.4% | [14] 89.6% | [15] 90.6% | [16] 104% | [17] 112% | [18] 94.2%

COc1ccc(-n2nc(C)c3c(Nc4ccc(NC(=O)Nc5cccc(C(F)(F)F)c5)cc4)ncnc32)cc1
inactive: [1] 21.2% | [6] 16.9% | [12] 25.2% | [14] 12.4% | [17] 14.1%
active: [2] -10.9% | [3] 2.63% | [4] 2.66% | [5] 7.24% | [7] 7.48% | [8] -31.6% | [9] -6.67% | [10] 4.85% | [11] -13.9% | [13] 6.96% | [15] 2.15% | [16] 1.52% | [18] 2.78%

O=C1c2ccccc2C(=O)c2c(N=Nc3[nH]c(=S)[nH]c3O)cccc21
active: [2] -2.62% | [8] 1.75% | [9] 5.86% | [13] -67.7%
inactive: [1] 24.5% | [3] 30.3% | [4] 49.8% | [5] 58.9% | [6] 30.6% | [7] 27% | [10] 50% | [11] 21.8% | [12] 34.3% | [14] 18% | [15] 18.7% | [16] 20.1% | [17] 29.9% | [18] 17%

NNCCc1ccc(NC(=O)CCCc2ccc(/C=C/C(=O)NO)cc2)cc1
active: [3] 8.02% | [11] -5.44%
inactive: [1] 18.2% | [2] 37.5% | [4] 71.4% | [5] 29.9% | [6] 64.1% | [7] 62.9% | [8] 55.3% | [9] 21.2% | [10] 44.3% | [12] 44.9% | [13] 66% | [14] 43.3% | [15] 30.8% | [16] 35.3% | [17] 95.5% | [18] 57.1%

C#CC(F)(F)[C@]1(O)CC[C@H]2[C@@H]3CCC4=CC(=O)CCC4=C3[C@@H](c3ccc(C(C)=O)cc3)C[C@@]21C
inactive: [3] 90% | [4] 84.4% | [5] 76.2% | [6] 52.8% | [9] 76.5% | [10] 82.7% | [11] 58.4% | [12] 106% | [13] 102% | [14] 81.1% | [15] 58% | [16] 94.9% | [17] 108% | [18] 29.8%
active: [1] 7.36% | [2] 2% | [7] -34.3% | [8] 9.4%

C#Cc1cccc(NC(=O)c2ccccc2NC(=O)C=C)c1
inactive: [1] 101% [8.25 µM] | [2] 66.9% [8.25 µM] | [3] 91.4% [8.25 µM] | [4] 113% [8.25 µM] | [5] 100% [8.25 µM] | [6] 99.2% [8.25 µM] | [7] 101% [8.25 µM] | [8] 104% [8.25 µM] | [9] 89.9% [8.25 µM] | [10] 103% [8.25 µM] | [11] 76.6% [8.25 µM] | [12] 102% [8.25 µM] | [13] 103% [8.25 µM] | [14] 109% [8.25 µM] | [15] 82.4% [8.25 µM] | [16] 102% [8.25 µM] | [17] 104% [8.25 µM] | [18] 97.8% [8.25 µM]

CCc1nc(N)nc(N)c1C#CC(C)c1cc(-c2ccnc(C)c2)c2oc(C)nc2c1 (stereo not drawn)
inactive: [3] 18.6% | [4] 36.8% | [5] 51% | [6] 16.8% | [8] 17% | [9] 26.4% | [10] 11.5% | [12] 18.2% | [13] 19.4% | [14] 16.9% | [16] 11.6% | [17] 13%
active: [1] 3.38% | [2] 2.39% | [7] 2.77% | [11] 9.59% | [15] 8.57% | [18] 5.92%

O=C1c2ccccc2C(=O)c2c1ccc1[nH]c(-c3cccs3)nc21
inactive: [1] 37.4% | [2] 63.7% | [3] 81.5% | [4] 88.5% | [5] 102% | [6] 107% | [7] 89.7% | [8] 82.8% | [9] 99.2% | [10] 78.7% | [11] 56.1% | [12] 65.5% | [13] 101% | [14] 90.7% | [15] 66.4% | [16] 70.5% | [17] 99.3% | [18] 70.5%

COc1ccc(S(=O)(=O)N2CCCCCC2)cc1NC(=O)c1[nH]c(C)c2c1CCCCC2=O
inactive: [1] 35.6% | [2] 10.7% | [3] 28.5% | [4] 50.5% | [5] 37.3% | [6] 14.1% | [7] 24.2% | [8] 30.4% | [9] 17.5% | [10] 29.2% | [12] 42.2% | [13] 25.6% | [14] 60.8% | [15] 17.9% | [16] 23.8% | [17] 20.2% | [18] 32.8%
active: [11] 9.29%

Nc1ccc(S(=O)(=O)O)c2ccc(N=Nc3ccc(N=Nc4ccc(S(=O)(=O)O)cc4)c4ccccc34)c(O)c12
inactive: [1] 99.8% | [2] 104% | [3] 103% | [4] 108% | [5] 115% | [6] 96% | [7] 86.5% | [8] 108% | [9] 100% | [10] 112% | [11] 124% | [12] 107% | [13] 122% | [14] 93.5% | [15] 101% | [16] 99.4% | [17] 105% | [18] 99%

O=C1NC(=Nc2ccc(O)cc2)S/C1=C\c1cccc(Cl)c1
active: [2] 2.99% | [13] 2.14%
inactive: [1] 23.1% | [3] 84.3% | [4] 110% | [5] 90.3% | [6] 77.1% | [7] 65.7% | [8] 30.1% | [9] 63.1% | [10] 83.8% | [11] 76% | [12] 64.9% | [14] 30.7% | [15] 18.6% | [16] 24.2% | [17] 83.8% | [18] 21.9%

CCCCCCN(CCCCCC)CCC(O)c1ccc2ccccc2c1 (stereo not drawn)
active: [1] 0.428% | [2] 7.65%
inactive: [3] 73.4% | [4] 69.5% | [5] 45.7% | [6] 83.5% | [7] 59.6% | [8] 69.7% | [9] 69.1% | [10] 58% | [11] 34.4% | [12] 74.7% | [13] 68.3% | [14] 48.2% | [15] 26.6% | [16] 24.3% | [17] 44.6% | [18] 56.2%

NC(=O)c1cc(Br)ccc1NC(=O)/C=C/c1ccccc1
inactive: [2] 24.4% | [3] 54.4% | [4] 49.9% | [5] 35.8% | [6] 31.1% | [7] 86.6% | [9] 16.3% | [10] 11% | [11] 36.4% | [12] 90.1% | [14] 29.1% | [15] 19.9% | [16] 38% | [17] 64.4% | [18] 20.7%
active: [1] -10.1% | [8] -12.2% | [13] -7.27%

CC1=C[C@H]2c3c(c(O)c(O)c4oc5ccccc5c(=O)c34)[C@H](c3cc(O)c(O)c4oc5ccccc5c(=O)c34)[C@H]2C(C)(C)C1
inactive: [2] 15.2% | [4] 25.8% | [8] 10.4% | [10] 23.9% | [14] 11.9% | [17] 11.6%
active: [1] 0.353% | [3] 1.23% | [5] 1.7% | [6] -14.1% | [7] -4.25% | [9] -4.62% | [11] 9.72% | [12] -15.3% | [13] -36% | [15] 9.6% | [16] -84.8% | [18] -1.27%

C(=N/Nc1ncc(-c2cc3cc(-c4ccccc4)ccc3o2)s1)/c1cccs1
inactive: [1] 79% | [2] 70.4% | [3] 99.5% | [4] 93.9% | [5] 89.6% | [6] 113% | [7] 102% | [8] 97.1% | [9] 107% | [10] 101% | [11] 100% | [12] 110% | [13] 95.9% | [14] 99.7% | [15] 89.7% | [16] 91.5% | [17] 100% | [18] 97%
